Test in all cases: NCI-60 one-dose screen, 48 h (100 = growth as untreated, 0 = no growth, -100 = all killed)
Test [1] relates to HCT-15 colon. The settings on record: 10 µM unless noted.
Test [2] concerns HT29 colon. The settings on record: 10 µM unless noted.
For test [3], the system named is SNB-75 CNS. The settings on record: 10 µM unless noted.
The test system of test [4] is SNB-19 CNS. The settings on record: 10 µM unless noted.
Test [5] has as its system PC-3 prostate. The settings on record: 10 µM unless noted.
Test [6] relates to SK-MEL-5 melanoma. The settings on record: 10 µM unless noted.
Test [7] has as its system UACC-62 melanoma. The settings on record: 10 µM unless noted.
For test [8], the system named is LOX IMVI melanoma. The settings on record: 10 µM unless noted.
Test [9] relates to SK-MEL-28 melanoma. The settings on record: 10 µM unless noted.
Test [10] deals with EKVX NSCLC. The settings on record: 10 µM unless noted.
Test [11] concerns SN12C renal. The settings on record: 10 µM unless noted.
The subject of test [12] is UO-31 renal. The settings on record: 10 µM unless noted.
Test [13] relates to TK-10 renal. The settings on record: 10 µM unless noted.
In test [14] the test system is ACHN renal. The settings on record: 10 µM unless noted.
Test [15] has as its system CAKI-1 renal. The settings on record: 10 µM unless noted.
Test [16] relates to A498 renal. The settings on record: 10 µM unless noted.
The test system of test [17] is CCRF-CEM leukemia. The settings on record: 10 µM unless noted.
Test [18] has as its system MOLT-4 leukemia. The settings on record: 10 µM unless noted.
Test [19] has as its system SK-MEL-2 melanoma. The settings on record: 10 µM.
Test [20] concerns U251 CNS. The settings on record: 10 µM unless noted.

Compounds without any hit were thinned out: in the full panel of roughly 83,000, 20% have a hit.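 Percent growth is the endpoint: 0 to 100 indicates growth inhibition (40 means 60% inhibition), 0 means no net growth, and negative values indicate cell death.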 Unmarked numbers belong to inactive results. Calls of active or inactive are those of the source. How the source made its calls: active means growth percent below 10; inactive means the rest.

As for `C[C@@H](NC(=O)c1ncnc(N)c1Cl)c1ncc(C(=O)Nc2cc(C(F)(F)F)c(Cl)cn2)s1`, the growth in [1] is 86.4%; in test [2], 20.1%; in test [3], 103%; in test [4], 94.7%; in test [5], 93.7%; in test [6], 51.2%. Moreover, the growth was -0.831% (active) in [7]; 36.5% in test [8]; 9.63% (active) in test [9]; 101% in [10]; 82.6% in [11]; 52.8% in [12]. Further, the growth was 77.4% in test [13]; 74.5% in [14]; 74.2% in test [15]; 59.6% in test [16]; 78.5% in [17]; 70.8% in test [18].

Take `COC(=O)[C@H](Cc1ccccc1)NC(=O)[C@@H](OC)[C@@H]1Cc2cc3cc(OC4CC(OC5CC(O)C(O)C(C)O5)C(O)C(C)O4)c(C)c(O)c3c(O)c2C(=O)[C@H]1OC1CC(OC2CC(OC3CC(C)(O)C(O)C(C)O3)C(O)C(C)O2)C(O)C(C)O1` (stereo partly specified): the growth is 5.61% (active) in test [1]; 4.24% (active) in test [2]; -86.8% (active) in test [3]; 4.82% (active) in test [4]; -9.57% (active) in test [5]; -78% (active) in test [6]. The growth in test [7] was -56.6% (active); in [8] it was -18.2% (active); in [9] it was -27% (active); in test [10], -2.04% (active); in [11], 4.42% (active); in test [12], -7.79% (active). Also, the growth was 6.76% (active) in test [13]; -8.69% (active) in [14]; -40.3% (active) in test [16]; 4.07% (active) in [17]; -5.77% (active) in [18].

Consider `C[C@@H]1COCCN1c1cc(C2([S@](C)(=N)=O)CC2)nc(-c2ccnc3[nH]ccc23)n1`, for which the growth was 31.7% in [1]; 13.4% in [2]; 31.1% in test [3]; 28% in [4]; 50.7% in [5]; 21.4% in test [6]. The growth in test [7] is 23.7%; in [8], 2.37% (active); in test [9], 70.7%; in test [10] it was 54.2%; in [11] it was 41%; in [12], 13.2%. Moreover, the growth is 42.9% in test [13]; 7.85% (active) in [14]; 28.9% in test [15]; -21.2% (active) in test [16]; 7.78% (active) in test [17]; 7.26% (active) in test [18].

For `COc1ccc2c(c1OC)C(=O)O[C@@H]2[C@H]1c2c(c(C#CC#Cc3ccc(F)c(F)c3)c3c(c2OC)OCO3)CCN1C`, the growth in test [1] was 56.8%; in test [2], 92.3%; in test [3], 89.6%; in [4], 103%; in [5] it was 50.8%; in [6], 66.2%. For the same compound, the growth in test [7] was 69.5%; in test [8], 90.9%; in test [9], 96.3%; in test [19], 91.8%; in test [10] it was 90.3%; in test [11], 100%. Also, the growth is 70.5% in test [12]; 95.3% in test [13]; 95% in test [14]; 86.6% in test [15]; 101% in test [17]; 89% in test [18].

Consider `C#Cc1cccc(Nc2ncnc3cc(OC)c(OCCCCCCC(=O)NO)cc23)c1`, for which the growth in test [1] was 7.16% (active); in [2], -13.4% (active); in test [3], 2.04% (active); in test [4] it was 7.79% (active); in test [20], -58.1% (active); in test [5], 10.4%. The growth is -91.4% (active) in [6]; -78.3% (active) in test [7]; -89.3% (active) in test [8]; -29.5% (active) in test [9]; 25% in test [10]; 5.37% (active) in test [11]. The growth was -48% (active) in test [13]; -68.6% (active) in [15]; -86.3% (active) in test [16]; 3.23% (active) in test [17]; -1.32% (active) in test [18].

With `C[C@@H](Oc1cc(-c2cnn(C3CCNCC3)c2)cnc1N)c1c(Cl)ccc(F)c1Cl`, the growth is -5.99% (active) in [1]; -49.4% (active) in test [2]; -67.7% (active) in [3]; 3.67% (active) in test [4]; -5.54% (active) in test [5]; -99.8% (active) in [6]. Further, the growth was -83.5% (active) in [7]; -90.8% (active) in [8]; -84.7% (active) in test [9]; 0.0738% (active) in test [10]; -41% (active) in test [11]; -73.4% (active) in test [12]. The growth is -36.2% (active) in [13]; -45.9% (active) in [14]; -64.1% (active) in [15]; -68.3% (active) in test [16]; -19.5% (active) in [17]; -34.5% (active) in test [18].

For the compound `COc1ccc(C2OC(c3cc(-c4cc5ccccc5o4)nn3-c3ccccc3)=NN2C(C)=O)cc1` (stereo unspecified), the growth was 97.2% in test [1]; 93.3% in [2]; 87.5% in test [3]; 91.3% in test [4]; 88.9% in test [5]; 8.69% (active) in test [6]. The growth in [7] was 86.9%; in test [8] it was 85.5%; in test [9] it was 109%; in [19] it was 94.5%; in test [10] it was 94.5%; in test [11], 93.2%. In addition, the growth was 111% in test [13]; 99.3% in test [14]; 100% in test [15]; 95.5% in test [17]; 83% in test [18].

In the case of `CCN1CCN(c2nc(C)cc(N(CCCNc3ccnc4cc(Cl)ccc34)Cc3ccc4c(c3)OCO4)n2)CC1`, the growth in test [1] is -32.9% (active); in [2] it was -26.2% (active); in test [3] it was -53.5% (active); in test [4], 24.8%; in [5], 24.7%; in test [6] it was -97.6% (active). The growth in [7] is -52.9% (active); in test [8], -84.4% (active); in test [9], -64.1% (active); in test [19], -60.1% (active); in [10] it was 35.8%; in test [11] it was 30.1%. Besides, the growth was -86.8% (active) in test [12]; -70.7% (active) in test [13]; -25% (active) in test [14]; -27.7% (active) in test [16]; -13.5% (active) in test [17]; -14.1% (active) in [18].

(Values after PubChem BioAssay (NCI).)
